For part of these data: Potency and affinity values are given separately. Active and inactive are the calls of the source.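 How the source made its calls, unless noted: active means primary screen hit whose fluorescence ratio, in both repeats, exceeds the weak agonist control mean by 3 SD; inactive means the rest.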
Legend:
[1] = tested on: TRPC4 beta (transient receptor potential cation channel C4), mouse; test: TRPC4 cation channel opening, retest – cell-based, Fluo4 calcium, HEK293 TRPC4beta/mu-opioid, duplicates, 10 µM, confirmation (AID 2426;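 active means fluorescence ratio normalized to control raised more than 50% in primary screen plus both repeat runs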;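 on activation: percent rise of integrated ratio over buffer wells lacking compound which define 0%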); conditions: Fluo4 calcium fluorescence, at 10 µM; stronger effect = higher value
[2] = tested on: transient receptor potential cation channel C4 beta (TRPC4), mouse; test: TRPC4 cation channel opening, second retest – cell-based, second round, Fluo4, HEK293 TRPC4beta/mu-opioid, 1 µM, confirmation (AID 2461;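 active means primary screen active and over 50% activation in each of two duplicate runs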); conditions: Fluo4 calcium fluorescence, at 1 µM; stronger effect = higher value
[3] = tested on: TRPC4 (transient receptor potential cation channel C4 beta), mouse; test: potentiation of DAMGO EC20 TRPC4 response – cell-based, second round, Fluo-4, HEK293 TRPC4beta/mu-opioid, 1 µM, confirmation (AID 2554); conditions: DAMGO EC20, Fluo-4 calcium flux, at 1 µM; stronger effect = higher value
[4] = tested on: TRPC4 beta (transient receptor potential cation channel C4), mouse; test: potentiation of DAMGO EC20 TRPC4 response – cell-based, Fluo-4, HEK293 TRPC4beta/mu-opioid, confirmation (AID 2555;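 active means primary screen hit whose calcium fluorescence ratio, in both repeats, exceeds the weak agonist control mean by 3 SD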); conditions: DAMGO EC20, Fluo-4 calcium flux, at 10 µM; stronger effect = higher value
[5] = target: Short transient receptor potential channel 4 (Mus musculus) (UniProt Q9QUQ5); test: blockers of DAMGO-evoked TRPC4 calcium flux – cell-based, Fluo4, HEK293 TRPC4beta/mu-opioid, confirmation (AID 2636;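 active means calcium signal cut by more than 3 SD below the full-agonist control yet still positive, in both repeats and the earlier primary screen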); conditions: at 10 µM; stronger effect = higher value
Sequence of Short transient receptor potential channel 4 (Mus musculus) (Q9QUQ5 whole entry, looked up): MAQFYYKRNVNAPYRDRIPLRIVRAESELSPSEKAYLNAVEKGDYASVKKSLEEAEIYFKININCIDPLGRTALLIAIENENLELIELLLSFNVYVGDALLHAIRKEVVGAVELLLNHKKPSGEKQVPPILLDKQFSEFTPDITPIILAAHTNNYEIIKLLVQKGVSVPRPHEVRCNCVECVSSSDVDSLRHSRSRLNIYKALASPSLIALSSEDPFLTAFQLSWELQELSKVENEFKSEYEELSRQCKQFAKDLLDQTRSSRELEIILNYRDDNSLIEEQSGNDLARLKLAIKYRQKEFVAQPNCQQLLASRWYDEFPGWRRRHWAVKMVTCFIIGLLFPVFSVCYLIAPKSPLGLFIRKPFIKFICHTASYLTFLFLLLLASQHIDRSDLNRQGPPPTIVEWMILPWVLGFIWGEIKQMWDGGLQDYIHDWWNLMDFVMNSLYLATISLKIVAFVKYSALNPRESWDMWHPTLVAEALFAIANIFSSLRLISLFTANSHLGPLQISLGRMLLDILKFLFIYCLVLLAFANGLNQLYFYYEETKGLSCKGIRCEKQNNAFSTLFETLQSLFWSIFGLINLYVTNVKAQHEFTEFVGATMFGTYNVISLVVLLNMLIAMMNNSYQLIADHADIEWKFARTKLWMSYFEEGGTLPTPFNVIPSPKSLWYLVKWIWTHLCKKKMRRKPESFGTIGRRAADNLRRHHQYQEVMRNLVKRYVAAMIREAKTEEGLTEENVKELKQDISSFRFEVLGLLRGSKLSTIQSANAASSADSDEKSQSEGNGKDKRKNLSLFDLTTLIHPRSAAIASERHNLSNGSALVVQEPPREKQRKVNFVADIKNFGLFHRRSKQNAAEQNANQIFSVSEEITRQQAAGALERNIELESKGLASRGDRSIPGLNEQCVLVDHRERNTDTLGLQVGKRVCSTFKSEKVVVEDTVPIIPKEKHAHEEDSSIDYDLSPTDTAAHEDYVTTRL

[6] = target: Short transient receptor potential channel 4 (Mus musculus) (UniProt Q9QUQ5); test: blockers of DAMGO-evoked TRPC4 calcium flux – cell-based, second round, Fluo4, HEK293 TRPC4beta/mu-opioid, 1 µM, confirmation (AID 2637;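 active means calcium signal ratio cut to more than 3 SD under the fully stimulated control mean yet still positive, in both repeats and the primary screen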); conditions: at 1 µM; stronger effect = higher value
[7] = target: Short transient receptor potential channel 4 (Mus musculus) (UniProt Q9QUQ5); test: calcium entry via TRPC4 opening agents – cell-based, HEK293 TRPC4/mu-opioid, Fluo-4 calcium, dose response (AID 434937;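 active means primary screen activator hit with a dose response curve and TRPC4 channel activation at any tested dose; inactive means no activation, no dose response, or not a primary hit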)
[8] = target: Short transient receptor potential channel 4 (Mus musculus) (UniProt Q9QUQ5); test: potentiation of DAMGO-evoked TRPC4 calcium signal – cell-based, HEK293 TRPC4/mu-opioid, Fluo-4 calcium, EC20 DAMGO, dose response (AID 434941;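 active means earlier screen potentiator hit that boosts the TRPC4 ion channel at some dose, with a dose response; inactive means no potentiation, no dose response, or not a prior hit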;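 further: calcium entry triggered by an EC20 dose of DAMGO at the co-expressed mu-opioid receptor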)
[9] = target: Short transient receptor potential channel 4 (Mus musculus) (UniProt Q9QUQ5); test: block of DAMGO-driven TRPC4 calcium entry – cell-based, HEK293 TRPC4/mu-opioid, Fluo-4 calcium, dose response (AID 434942;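 active means primary screen inhibitor hit that blocks the TRPC4 channel at some tested dose, yielding a dose curve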)
[10] = target: Short transient receptor potential channel 6 (Mus musculus) (UniProt Q61143); test: TRPC6 blockade by TRPC4 inhibitor hits – cell-based, HEK293, membrane potential dye, duplicate, selectivity assay for TRPC4 inhibitor project, confirmation (AID 434948;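 active means active in primary screen and both duplicates, each dropping signal beyond three positive-control SD with fluorescence still positive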); conditions: HEK293 TRPC6, membrane potential dye fluorescence, at 10 µM, stimulated with maximal-effect acetylcholine; stronger effect = higher value
Sequence of Short transient receptor potential channel 6 (Mus musculus) (Q61143 whole entry, looked up): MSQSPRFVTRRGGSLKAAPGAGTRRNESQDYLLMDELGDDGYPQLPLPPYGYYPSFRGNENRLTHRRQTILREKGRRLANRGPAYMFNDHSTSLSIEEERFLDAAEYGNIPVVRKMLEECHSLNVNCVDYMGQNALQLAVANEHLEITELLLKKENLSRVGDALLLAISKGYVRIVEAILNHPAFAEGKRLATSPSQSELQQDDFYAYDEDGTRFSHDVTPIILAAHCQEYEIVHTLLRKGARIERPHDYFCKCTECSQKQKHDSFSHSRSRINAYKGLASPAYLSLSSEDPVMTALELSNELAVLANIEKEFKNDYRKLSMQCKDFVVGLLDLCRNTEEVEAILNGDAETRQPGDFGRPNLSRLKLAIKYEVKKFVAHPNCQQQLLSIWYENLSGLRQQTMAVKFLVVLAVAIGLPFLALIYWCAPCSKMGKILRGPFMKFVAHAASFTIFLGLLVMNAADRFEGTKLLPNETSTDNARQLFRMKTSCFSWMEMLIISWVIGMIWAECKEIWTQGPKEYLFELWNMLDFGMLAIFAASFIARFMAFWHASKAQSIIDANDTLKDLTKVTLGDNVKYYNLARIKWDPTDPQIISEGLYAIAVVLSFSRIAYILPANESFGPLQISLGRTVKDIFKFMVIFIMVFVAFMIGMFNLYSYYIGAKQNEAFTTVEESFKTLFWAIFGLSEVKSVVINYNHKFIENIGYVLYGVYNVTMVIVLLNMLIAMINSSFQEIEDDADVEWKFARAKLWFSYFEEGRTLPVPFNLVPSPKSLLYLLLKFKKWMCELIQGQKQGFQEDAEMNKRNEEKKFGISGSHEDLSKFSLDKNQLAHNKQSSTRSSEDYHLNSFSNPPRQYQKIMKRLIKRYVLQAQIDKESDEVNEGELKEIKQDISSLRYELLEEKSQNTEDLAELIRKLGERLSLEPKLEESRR

[11] = target: Short transient receptor potential channel 6 (Mus musculus) (UniProt Q61143); test: TRPC6 opening by TRPC4 activator hits – cell-based, HEK293, membrane potential dye, duplicate, selectivity assay for TRPC4 activator project, confirmation (AID 434950;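 active means membrane potential signal rise above negative control mean plus 3 SD in both duplicates, also active in the earlier TRPC4 screen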); conditions: HEK293 TRPC6, membrane potential fluorescence, at 10 µM; activation: stronger effect = higher value; outcome: activation
[12] = target: Short transient receptor potential channel 6 (Mus musculus) (UniProt Q61143); test: positive modulators of mouse TRPC6 channel – HEK293 cells, membrane potential dye, duplicate, selectivity assay for TRPC4 potentiator project, confirmation (AID 434952;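 active means compound raising the membrane signal above positive-control mean plus 3 SD in both repeats, and a primary screen hit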); conditions: HEK293 TRPC6, membrane potential dye fluorescence, at 10 µM, maximal acetylcholine added after compound; stronger effect = higher value
[13] = target: Short transient receptor potential channel 4 (Mus musculus) (UniProt Q9QUQ5); test: calcium flux activators in TRPC4/5HT1a cells, counter-screen for TRPC4 activator project, cell-based, second counter screen, HEK293 TRPC4/5HT1a, Fluo-4 (AID 434977;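 active means calcium signal rise above buffer-control mean plus 5 SD in both duplicates, and also a hit in the primary screen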;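 on activation: plate controls were assay buffer for no effect and maximal serotonin response for full effect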); conditions: Fluo-4 calcium flux, at 10 µM; stronger effect = higher value
[14] = serotonin-gated TRPC4 signal block – cell-based, second counter screen, HEK293 TRPC4/5HT1a, Fluo-4, counter-screen for TRPC4 inhibitor project, confirmation (AID 434978;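 active means primary screen active whose calcium signal fell more than 3 SD beyond the full-serotonin control mean in both duplicate plates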;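 on outcome: serotonin given first at submaximal then at maximal dose after compound preincubation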); conditions: Fluo-4 calcium flux, at 10 µM, serotonin added to trigger calcium flux; stronger effect = higher value
[15] = tested on: TRPC4 (mouse), co-expressed with 5HT1a in HEK293; test: enhancement of serotonin-evoked TRPC4 response – cell-based, second counter screen, HEK293 TRPC4/5HT1a, Fluo-4, counter-screen for TRPC4 potentiator project, confirmation (AID 434979;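 active means signal rise over 3 SD above mean of control wells given weak agonist, in both repeats and first screen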); conditions: Fluo-4 calcium flux, at 10 µM, serotonin added at its EC20 dose; stronger effect = higher value
[16] = nonspecific calcium rise without TRPC4 – cell-based, HEK293 mu-opioid receptor line, counter-screen for TRPC4 activator project, confirmation (AID 449723;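 active means hit in primary screen, with calcium signal over 5 SD above buffer well mean in both duplicates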;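 further: counter screen cells carry the mu-opioid receptor alone and lack TRPC4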); conditions: HEK293 mu-opioid cells, Fluo-4 calcium fluorescence, at 10 µM; stronger effect = higher value
[17] = nonspecific potentiation of DAMGO calcium response – cell-based, HEK293 mu-opioid receptor line, counter-screen for TRPC4 allosteric potentiator project, confirmation (AID 449724;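 active means calcium signal rise more than 3 SD above the low-dose agonist control mean, in both duplicate plates and the primary screen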); conditions: HEK293 mu-opioid receptor cells, Fluo-4 calcium flux, at 10 µM, compound added before EC20 DAMGO stimulus; stronger effect = higher value

COc1ccc(S(=O)(=O)n2nc(OC(=O)c3ccccc3Br)cc2N)cc1
outcome [1]: inactive
outcome [2]: inactive
outcome [3]: inactive
outcome [4]: inactive
outcome [5]: inactive
outcome [6]: inactive
outcome [7]: inactive
outcome [8]: inactive
outcome [9]: inactive
outcome [10]: inactive
outcome [11]: inactive
outcome [12]: inactive
outcome [13]: inactive
outcome [14]: inactive
outcome [15]: inactive
outcome [16]: inactive
outcome [17]: inactive

COc1ccccc1NC(=O)CSc1n[nH]c(-c2ccccn2)n1
outcome [1]: inactive
outcome [2]: inactive
outcome [3]: inactive
outcome [4]: inactive
outcome [5]: inactive
outcome [6]: inactive
outcome [7]: inactive
outcome [8]: inactive
outcome [9]: inactive
outcome [10]: inactive
outcome [11]: inactive
outcome [12]: inactive
outcome [13]: inactive
outcome [14]: inactive
outcome [15]: inactive
outcome [16]: inactive
outcome [17]: inactive

CN(C)S(=O)(=O)c1ccc(Cl)c(C(=O)NC2CCN(Cc3ccccc3)C2)c1 (stereo not given)
outcome [1]: inactive
outcome [2]: inactive
outcome [3]: inactive
outcome [4]: inactive
outcome [5]: inactive
outcome [6]: inactive
outcome [7]: inactive
outcome [8]: inactive
outcome [9]: inactive
outcome [10]: inactive
outcome [11]: inactive
outcome [12]: inactive
outcome [13]: inactive
outcome [14]: inactive
potentiation [15]: 15.3% (active)
outcome [16]: inactive
outcome [17]: inactive

CCn1c(/C=C/Nc2ccccc2)[n+](CC)c2ccc(Cl)cc21
outcome [1]: inactive
outcome [2]: inactive
outcome [3]: inactive
outcome [4]: inactive
outcome [5]: inactive
outcome [6]: inactive
outcome [7]: inactive
outcome [8]: inactive
outcome [9]: inactive
outcome [10]: inactive
outcome [11]: inactive
outcome [12]: inactive
outcome [13]: inactive
outcome [14]: inactive
outcome [15]: inactive
outcome [16]: inactive
outcome [17]: inactive

CC1CCCCC1NS(=O)(=O)c1ccc(S(=O)(=O)N2CCCC2)cc1 (stereo not given)
outcome [1]: inactive
outcome [2]: inactive
outcome [3]: inactive
potentiation [4]: 32% (active)
outcome [5]: inactive
outcome [6]: inactive
outcome [7]: inactive
outcome [8]: inactive
outcome [9]: inactive
outcome [10]: inactive
outcome [11]: inactive
outcome [12]: inactive
outcome [13]: inactive
outcome [14]: inactive
potentiation [15]: 11.2% (active)
outcome [16]: inactive
outcome [17]: inactive

COC(=O)C1=C(C)NC2=C(C(=O)c3ccccc32)C1c1ccc(-c2ccc(C(=O)O)cc2)o1 (stereo not given)
outcome [1]: inactive
outcome [2]: inactive
outcome [3]: inactive
outcome [4]: inactive
outcome [5]: inactive
outcome [6]: inactive
outcome [7]: inactive
outcome [8]: inactive
outcome [9]: inactive
outcome [10]: inactive
outcome [11]: inactive
outcome [12]: inactive
outcome [13]: inactive
outcome [14]: inactive
outcome [15]: inactive
outcome [16]: inactive
activation [17]: 1780% (active)

CC(=O)c1c(O)c(C)c(O)c2c1OC1=CC(=O)C(C(C)=O)C(=O)[C@@]12C (stereo not given in full)
activation [1]: 246% (active)
outcome [2]: inactive
outcome [3]: inactive
outcome [4]: inactive
outcome [5]: inactive
outcome [6]: inactive
outcome [7]: inactive
outcome [8]: inactive
outcome [9]: inactive
outcome [10]: inactive
outcome [11]: inactive
outcome [12]: inactive
activation [13]: 20.7% (active)
outcome [14]: inactive
outcome [15]: inactive
activation [16]: 43.3% (active)
outcome [17]: inactive

Cc1ccc(Oc2ccccc2NC(=O)CSCC(=O)Nc2cc(C)on2)cc1
outcome [1]: inactive
outcome [2]: inactive
outcome [3]: inactive
outcome [4]: inactive
inhibition [5]: 62% (active)
outcome [6]: inactive
outcome [7]: inactive
outcome [8]: inactive
outcome [9]: inactive
outcome [10]: inactive
outcome [11]: inactive
outcome [12]: inactive
outcome [13]: inactive
inhibition [14]: 35.3% (active)
outcome [15]: inactive
outcome [16]: inactive
outcome [17]: inactive

CCOC(=O)c1sc2c(c1C)c(=O)n(CCO)c(=O)n2Cc1ccccc1
outcome [1]: inactive
outcome [2]: inactive
outcome [3]: inactive
outcome [4]: inactive
outcome [5]: inactive
outcome [6]: inactive
outcome [7]: inactive
outcome [8]: inactive
outcome [9]: inactive
outcome [10]: inactive
outcome [11]: inactive
outcome [12]: inactive
outcome [13]: inactive
outcome [14]: inactive
outcome [15]: inactive
outcome [16]: inactive
outcome [17]: inactive

Cc1ccc(S(=O)(=O)c2c(C(=O)c3ccccc3)cnc3cc4c(cc23)OCCO4)cc1
outcome [1]: inactive
outcome [2]: inactive
outcome [3]: inactive
outcome [4]: inactive
outcome [5]: inactive
outcome [6]: inactive
outcome [7]: inactive
outcome [8]: inactive
outcome [9]: inactive
outcome [10]: inactive
outcome [11]: inactive
outcome [12]: inactive
outcome [13]: inactive
outcome [14]: inactive
potentiation [15]: 14.5% (active)
outcome [16]: inactive
outcome [17]: inactive

CCN(C(=O)c1cc2c(s1)-c1ccccc1OC2)c1cc(OC)ccc1OC
outcome [1]: inactive
outcome [2]: inactive
outcome [3]: inactive
outcome [4]: inactive
outcome [5]: inactive
outcome [6]: inactive
outcome [7]: inactive
outcome [8]: inactive
outcome [9]: inactive
outcome [10]: inactive
outcome [11]: inactive
outcome [12]: inactive
outcome [13]: inactive
outcome [14]: inactive
outcome [15]: inactive
outcome [16]: inactive
outcome [17]: inactive

CCOC(=O)C1C(=O)C=C(c2ccc(C)cc2)CC1c1cccc([N+](=O)[O-])c1 (stereo not given)
outcome [1]: inactive
outcome [2]: inactive
outcome [3]: inactive
potentiation [4]: 46% (active)
outcome [5]: inactive
outcome [6]: inactive
outcome [7]: inactive
outcome [8]: inactive
outcome [9]: inactive
outcome [10]: inactive
outcome [11]: inactive
outcome [12]: inactive
outcome [13]: inactive
outcome [14]: inactive
potentiation [15]: 38.9% (active)
outcome [16]: inactive
outcome [17]: inactive

Cc1ccc(CSc2nnc(-c3cccc(S(=O)(=O)N4CCOCC4)c3)n2C2CCCC2)cc1
outcome [1]: inactive
outcome [2]: inactive
outcome [3]: inactive
outcome [4]: inactive
outcome [5]: inactive
outcome [6]: inactive
outcome [7]: inactive
outcome [8]: inactive
outcome [9]: inactive
outcome [10]: inactive
outcome [11]: inactive
outcome [12]: inactive
outcome [13]: inactive
outcome [14]: inactive
outcome [15]: inactive
outcome [16]: inactive
outcome [17]: inactive

CCOc1ccc(Nc2nc(Cc3nnc(SCC(=O)c4ccc(C)cc4)o3)cs2)cc1
outcome [1]: inactive
outcome [2]: inactive
outcome [3]: inactive
outcome [4]: inactive
outcome [5]: inactive
outcome [6]: inactive
outcome [7]: inactive
outcome [8]: inactive
outcome [9]: inactive
outcome [10]: inactive
outcome [11]: inactive
outcome [12]: inactive
outcome [13]: inactive
outcome [14]: inactive
potentiation [15]: 8.2% (active)
outcome [16]: inactive
outcome [17]: inactive

COc1ccc(CCNC(=O)Cn2cnc3c(cnn3C(C)(C)C)c2=O)cc1OC
outcome [1]: inactive
outcome [2]: inactive
outcome [3]: inactive
outcome [4]: inactive
outcome [5]: inactive
outcome [6]: inactive
outcome [7]: inactive
outcome [8]: inactive
outcome [9]: inactive
outcome [10]: inactive
outcome [11]: inactive
outcome [12]: inactive
outcome [13]: inactive
outcome [14]: inactive
potentiation [15]: 7.92% (active)
outcome [16]: inactive
outcome [17]: inactive
